Data taken from PubChem BioAssay (Tox21).
Records with an inconclusive call do not appear. Activity calls are given as the source filed them. Calls come from the whole dose curve; as a rule, active = well fitted curve in the direction sought with a large enough effect in the repeat runs; inconclusive = weak or mixed curves; inactive = no such curve, though single readings can be large; an effect the other way counts as inactive or inconclusive.

molecular target: Nuclear receptor subfamily 1 group I member 2 (Homo sapiens) (UniProt O75469); assay: Human pregnane X receptor (PXR) small molecule agonists, qHTS assay (AID 1346982); details: PXR-Luc HepG2, CYP3A4 luciferase reporter, 24 h; series mostly up to 92.4 µM; activation: at the top concentration; note: nearly all actives have a fitted effect of over 35% in size
Sequence (O75469 whole entry, looked up): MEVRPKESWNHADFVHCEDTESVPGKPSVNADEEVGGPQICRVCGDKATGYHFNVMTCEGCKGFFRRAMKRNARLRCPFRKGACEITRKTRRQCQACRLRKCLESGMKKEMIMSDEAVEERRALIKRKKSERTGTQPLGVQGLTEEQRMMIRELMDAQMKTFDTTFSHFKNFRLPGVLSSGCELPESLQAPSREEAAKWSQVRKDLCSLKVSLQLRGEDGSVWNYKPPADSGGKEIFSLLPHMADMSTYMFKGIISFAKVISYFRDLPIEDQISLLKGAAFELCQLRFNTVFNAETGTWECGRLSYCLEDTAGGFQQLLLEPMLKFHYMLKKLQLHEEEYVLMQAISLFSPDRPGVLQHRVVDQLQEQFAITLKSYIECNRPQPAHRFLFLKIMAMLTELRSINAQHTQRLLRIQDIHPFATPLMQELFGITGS
Method in brief: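 After plating in 5% charcoal-stripped FBS and a 5 hr rest, PXR-Luc HepG2 cells received compounds in DMSO. Following 24 hr at 37 C, ONE-Glo was added and light output read.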
% is set by controls: 0 for no effect and ±100 for the full control effect; potency is the fitted concentration of half-maximal effect.

| SMILES | activation | Potency |
| --- | --- | --- |
| COC(=O)c1cc(Cl)ccc1OC | -7.48% [at 42.5 µM] (inactive) |  |
| O=[N+]([O-])c1ccccc1Nc1ccccc1 |  | 48.3 µM (active) |
| CCc1cc(SCc2sc(-c3ccc(C(F)(F)F)cc3)nc2CN2CCN(c3ccc(OC)cc3)CC2)ccc1OCC(=O)O |  | 48.6 µM (active) |
| CCCN(CCC)c1c([N+](=O)[O-])cc(C(F)(F)F)c(N)c1[N+](=O)[O-] |  | 4.84 µM (active) |
| N#CC1(c2ccc(F)cc2)CCC(=O)CC1 | -5.18% [at 42.5 µM] (inactive) |  |
| CC1=C(C(=O)OC(C)C)C(c2cccc([N+](=O)[O-])c2)C(C(=O)OC2CN(C(c3ccccc3)c3ccccc3)C2)=C(N)N1 (configuration not stated) |  | 9.44 µM (active) |
| Nc1ccc(N)c2ccccc12 |  | 8.63 µM (active) |
| O=C(O)c1cc(O)c2c(c1)C(=O)c1cccc(O)c1C2=O | -6.28% (inactive) |  |
| CC1(C)CCC(C)(C)c2cc(C(=O)Nc3ccc(C(=O)O)cc3)ccc21 | 18.1% (inactive) |  |
| Nc1ccc2cc(S(=O)(=O)O)cc(O)c2c1N=Nc1ccccc1C(F)(F)F | 10.6% (inactive) |  |
| CC(=O)OCC(C)OC(C)=O (configuration not stated) | 13.4% (inactive) |  |
| CC(C)CCCCCCCCCCCCCCC(=O)O | 5.11% (inactive) |  |
| Cc1cc2c(cc1C(F)(F)F)N(C(=O)Nc1ccc(Oc3cccnc3C)nc1)CC2 |  | 13.9 µM (active) |
| Cc1nc(-c2ccc3c(c2)CCN(CCC2CCC(NC(=O)/C=C/c4ccc(F)cc4)CC2)CC3)no1 (configuration not stated) | -2.22% [at 42.5 µM] (inactive) |  |

molecular target: Nuclear receptor subfamily 1 group I member 2 (Homo sapiens) (UniProt O75469); assay: CYP3A4 induction through human pregnane X receptor (PXR) by small molecules, qHTS assay (AID 1346984); details: DPX-2 HepG2 PXR, CYP3A4-luciferin luminescence, 24 h; series mostly up to 46.1 µM; activation: at the top concentration; note: nearly all actives have a fitted effect of over 40% in size
Method in brief: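 Human PXR activation is tracked via CYP3A4 promoter-luciferase in DPX-2 (HepG2) cells. Compounds treat cells for 24hr at 37C, and luminescence is read after One-Glo.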

| SMILES | Potency | activation |
| --- | --- | --- |
| CN1CCN(CCC(=O)N2c3ccccc3Sc3ccc(C(F)(F)F)cc32)CC1 | 14.1 µM (active) |  |
| COc1ccc(C(=O)/C(Br)=C\C(=O)O)cc1 |  | -19.7% (inactive) |
| O=c1c(-c2ccccc2)c1-c1ccccc1 |  | -5.33% (inactive) |
| CCCCCCCCCCCCCCCC[N+](C)(C)CCN(Cc1ccc(OC)cc1)c1ncccn1 |  | 3.87% [at 20.6 µM] (inactive) |
| O=C(Oc1cccc2cccnc12)c1ccccc1 |  | 14.6% (inactive) |
| CC1=C(C(=O)OC(C)C)C(c2cccc([N+](=O)[O-])c2)C(C(=O)OC2CN(C(c3ccccc3)c3ccccc3)C2)=C(N)N1 (configuration not stated) |  | -2.79% (inactive) |

molecular target: Nuclear receptor subfamily 1 group I member 2 (Homo sapiens) (UniProt O75469); assay: Human pregnane X receptor (PXR) activation by small molecules, qHTS assay (AID 1346985); details: DPX-2 HepG2 CYP3A4-luciferase, 24 h; series mostly up to 38.3 µM; activation: at the top concentration; note: nearly all actives have a fitted effect of over 40% in size
Method in brief: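 DPX-2 cells (HepG2 co-transfected with a PXR response element and a CYP3A4-promoter luciferase construct) were seeded at 2,000 per well, rested 5 hr at 37C, then exposed to DMSO-dissolved compounds for 24 hr. Activation was read as luciferase luminescence.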

| SMILES | Potency | activation |
| --- | --- | --- |
| CN1CCN(CCC(=O)N2c3ccccc3Sc3ccc(C(F)(F)F)cc32)CC1 | 15.8 µM (active) |  |
| CN1CCC(Nc2ncc3ncnc(Nc4ccc(F)c(Cl)c4)c3n2)CC1 | 28.2 µM (active) |  |
| COc1ccc(C(=O)/C(Br)=C\C(=O)O)cc1 |  | 10.9% (inactive) |
| O=c1c(-c2ccccc2)c1-c1ccccc1 |  | 16.3% (inactive) |
| CCCCCCCCCCCCCCCC[N+](C)(C)CCN(Cc1ccc(OC)cc1)c1ncccn1 |  | 3.5% [at 17.1 µM] (inactive) |
| O=C(Oc1cccc2cccnc12)c1ccccc1 |  | 1.64% (inactive) |
| CC1=C(C(=O)OC(C)C)C(c2cccc([N+](=O)[O-])c2)C(C(=O)OC2CN(C(c3ccccc3)c3ccccc3)C2)=C(N)N1 (configuration not stated) | 7.08 µM (active) |  |
